High-throughput results (PubChem BioAssay)
Compounds with a hit are over-represented: about 12% of the library has one in this group of screens.
BAZ2B inh – BAZ2B (human) inhibition; Q9UIF8; AlphaScreen BAZ2B-H3K14Ac peptide displacement; Potency, µM (top dose mostly 114 µM), for the others: top-dose activity change, negative = inhibition, hits mostly inhibitors; hit rate 4.4% among 360,000; AID 504333; further: on the % scale 0 is the no-effect control and ±100 the full control effect; nearly all actives have a fitted effect of over 60% in size
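BAZ2B (50 nM) with biotin-H3(5-23)K14Ac peptide (50 nM) in PBS pH 7.4, 0.01% Tween-20, preformed 30 min, then compound 30 min at room temperature; top concentration 110uM. AlphaScreen streptavidin donor/nickel chelate acceptor beads (10 ug/mL final), 20 min dark, signal read.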
HP1b binding inh – inhibitors of HP1-beta chromodomain binding to methylated histone tails; P83916; AlphaScreen HP1-beta / biotin-H3K9me3 peptide binding; Potency, µM (top dose mostly 114 µM), for the others: top-dose activity change, negative = inhibition, most hits filed as inhibitors; hit rate 0.56% among 390,000; AID 540317; further: nearly all actives have a fitted effect of over 70% in size
Target sequence (P83916 whole entry, looked up): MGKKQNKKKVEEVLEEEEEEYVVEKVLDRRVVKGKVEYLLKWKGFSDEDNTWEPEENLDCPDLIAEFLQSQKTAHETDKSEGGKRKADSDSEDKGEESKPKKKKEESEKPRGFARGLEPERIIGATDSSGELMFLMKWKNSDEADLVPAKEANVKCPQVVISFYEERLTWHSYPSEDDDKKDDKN
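Compound inhibition of the preformed complex between 50 nM HP1-beta and 50 nM biotinylated H3K9me3 peptide was read by AlphaScreen. Buffer was PBS pH 7.4 with 0.01% Tween-20. Incubations ran 30 min at room temperature, with 10 ug/mL donor/acceptor beads.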
JMJD2A Tudor inh – inhibitors of human JMJD2A Tudor domain; hit rate 4.4% among 390,000; AlphaScreen JMJD2A-Tudor / H3K4me3 peptide binding; O75164; AID 504339; Potency, µM (highest dose often 114 µM), for the others: at the highest dose activity change, negative = inhibition, actives largely listed as inhibitors; further: on the % scale 0 is the no-effect control and ±100 the full control effect; nearly all actives have a fitted effect of over 50% in size
Sfp PPTase inh – inhibitors of Bacillus subtilis Sfp phosphopantetheinyl transferase; Q9F4F7; Biochemical Sfp PPTase activity, qHTS; Potency, µM, inactives show largest response in the series, negative = inhibition, hits mostly inhibitors; hit rate 3.5% among 310,000;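 further: the enzyme is Sfp with the accession as filed and its product quenches rhodamine fluorescence; 0% = enzyme reaction without inhibitor and -100% = no enzyme wells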
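Sfp 15 nM + cpd, 15 min RT; start w/ rhodamine-CoA 5 uM, BHQ-2-YbbR 12.5 uM (final); 50 mM Hepes pH 7.6, 10 mM MgCl2, 0.01% NP-40, 0.01% BSA; read 525/598 nm at 0 and 30 min.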
L3MBTL1 inh – inhibitors of human L3MBTL1; hit rate 0.66% among 230,000; Potency, µM (top dose mostly 57.1 µM), for the others: at the highest dose activity, negative = inhibition, usual class: inhibitors; AlphaScreen L3MBTL1–H3K9me1 peptide binding; AID 485360; Q9Y468; further: on the % scale 0 is the no-effect control and ±100 the full control effect; nearly all actives have a fitted effect of over 60% in size
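Read-out is AlphaScreen signal from streptavidin donor and nickel chelate acceptor beads (10 ug/mL final each) bridging L3MBTL1 (50 nM) and biotinylated K9-monomethylated H3(1-15) peptide (75 nM), after 30 min compound exposure at room temperature.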
G9a block – inhibitors of human histone lysine methyltransferase G9a; Q96KQ7; G9a H3K9 monomethylation, AlphaScreen, 2 h; Potency, µM (doses to about 102 µM), for the others: at the top dose activity, negative = inhibition, hits mostly inhibitors; hit rate 8.8% among 350,000; AID 504332; further: on the % scale 0 is the no-effect control and ±100 the full control effect; nearly all actives have a fitted effect of over 75% in size
Target sequence (Q96KQ7 913-1193 limits assumed): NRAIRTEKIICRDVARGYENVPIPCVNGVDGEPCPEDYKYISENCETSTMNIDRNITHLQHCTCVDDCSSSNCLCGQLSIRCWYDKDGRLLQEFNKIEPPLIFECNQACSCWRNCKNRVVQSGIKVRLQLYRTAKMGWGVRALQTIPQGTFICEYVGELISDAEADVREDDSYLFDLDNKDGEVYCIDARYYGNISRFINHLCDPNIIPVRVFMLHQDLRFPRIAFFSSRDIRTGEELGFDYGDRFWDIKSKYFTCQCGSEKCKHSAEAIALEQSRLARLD
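Methyltransferase reactions run at room temperature for 2 h (20 nM enzyme, 500 nM biotin-H3K9 peptide, 20 uM SAM) after a 15 min compound preincubation; product detected by AlphaScreen beads and anti-H3K9me1 antibody.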
Active calls of the source: *; ? = inconclusive; nt = not tested or not shown; [ ] = dose if it differs, or a comment. The call rests on the fitted dose curve; in most records, active means well fitted curve in the direction sought with a large enough effect; inconclusive means small, poorly fitted or top-dose-only effect, or another doubt; inactive means no such curve, though single readings can be large; an effect the other way counts as inactive or inconclusive. Potency means the concentration at half of the fitted maximal effect.

SMILES	BAZ2B inh	HP1b binding inh	JMJD2A Tudor inh	Sfp PPTase inh	L3MBTL1 inh	G9a block
c1ccc(-c2oc3ncnc(NCCCn4ccnc4)c3c2-c2ccccc2)cc1	25µM*	?	56µM*	?	-27%	?
O=C(O)c1ccccc1SC1CC(=O)N(c2ccccc2)C1=O (centres undefined)	-20%	18%	?	79µM*	-1%	?
Cn1cccc1Cc1nnc(SCC(=O)N2CCCCCC2)n1-c1ccc(F)cc1	-33%	29%	-23%	-14%	nt	50µM*
Cc1ccc(NC(=S)Nc2ccc3[nH]c(=O)[nH]c3c2)cc1	-21%	-15%	-7%[11.4 µM]	?	-6%	50µM*
O=C(O)c1ccc(CNC(=O)c2ccc(S(=O)(=O)N3CCCCC3)cc2)cc1	0%	33%	-10%	nt	1%	23%[12.7 µM]
CC1=C(C(=O)Nc2ccccc2)C(c2ccc(C)o2)n2c(s/c(=C\c3ccco3)c2=O)=N1 (centres undefined)	50µM*	19%	-13%	50µM*	nt	?
CC(OC(=O)c1ccccc1C(=O)N(C)c1ccccc1)C(=O)Nc1ccc(C(N)=O)cc1 (centres undefined)	10%	29%	-10%	nt	6%	1%[0.501 µM]
CN(CC(=O)Nc1ccc(N2CCOCC2)cc1)C(=O)Cc1ccccc1	5%	19%	-2%	nt	0%	-4%[12.7 µM]
O=C(C1CCC1)N1CCc2cc(S(=O)(=O)N3CCN(c4ccccc4)CC3)ccc21	nt	34%	-6%	nt	nt	-3%[59 µM]
O=c1cc(CO)oc(C(Nc2ccccn2)c2cccc(F)c2)c1O (centres undefined)	-30%	?	20µM*	10µM*	8%	1.3µM*
COc1ccc(-c2nsc(NC(=O)c3oc4ccccc4c3C)n2)cc1	25%	68%	-20%	nt	nt	24%[59 µM]
O=C(c1ccc(Br)cc1)N1CCN(Cc2ccccc2)CC1	5%	29%	-13%	8%	3%[2.29 µM]	-5%[0.501 µM]
CCOC(=O)C1=C(O)/C(=C/c2ccc(-c3ccccc3C(=O)O)o2)SC1=Nc1ccc(C)cc1	-36%	-15%	50µM*	5%	-1%	12%
O=C1CC(N2CCN(c3ccc(O)cc3)CC2)C(=O)N1Cc1cccs1 (centres undefined)	-9%	?	56µM*	-85%	-7%	-3%[12.7 µM]
O=C(NC(=S)Nc1ccc(N2CCOCC2)c(Cl)c1)c1cccs1	35µM*	-5%	?	1%	-20%	1%
CCn1c(C)c(C)c2cc(C(=O)Nc3cccc(Cl)c3)ccc21	-11%[57.1 µM]	-8%	-31%[57.1 µM]	21%	-13%	79µM*
Cc1nc2ccccn2c1C(=O)N/N=C/c1ccc([N+](=O)[O-])cc1	-2%	13%	-15%	7%	4%	-23%
COc1cccc(Cn2ncc3c4sc(B(O)O)cc4n(C)c3c2=O)c1	-20%	nt	nt	nt	2%	-1%[12.7 µM]
Fc1ccc(Cn2c(-c3cccc(Br)c3)nc3ccccc32)cc1	8%	79%	14%	nt	nt	20%[59 µM]
Cn1c2ccccc2c2c(C(=O)N3CCN(c4cccc(Cl)c4)CC3)cn(C3CCCCC3)c(=O)c21	-27%	22%	-12%	nt	nt	-35%[59 µM]
CCOC(=O)c1ccc(NS(=O)(=O)c2cc3c(cc2C)n(C)c(=O)c(=O)n3C)cc1	0%	32%	-6%	nt	nt	-4%[59 µM]
COc1ccc(CCN2C(=O)CN(C3CCC(C)CC3)C(=O)C2c2ccc(OC(C)C)c(OC)c2)cc1OC (centres undefined)	-18%	33%	-27%	nt	nt	-25%[59 µM]
Cc1c(Cc2ccc3c(c2)OCO3)sc(NC(=O)c2ccccc2)c1C(N)=O	0%	11%	-14%	?	7%	32µM*
Cc1cc(=O)n2[nH]c(-c3ccsc3-n3c(C)ccc3C)cc2n1	45µM*	9%	-8%[11.4 µM]	45µM*	nt	nt
CCOc1ccc(NC(=O)/C(C=Nc2ccccc2)=C(\C)O)cc1	-15%	-15%	?	-22%	nt	45µM*
SMILES	BAZ2B inh	HP1b binding inh	JMJD2A Tudor inh	Sfp PPTase inh	L3MBTL1 inh	G9a block
O=C(O)[C@H](Cc1ccccc1)NC(=O)N1CCC(Cc2ccccc2)CC1	-15%	1%[57 µM]	-3%	17%	nt	14µM*
COc1ccc(CNC(=O)C(C)Sc2ccc(S(=O)(=O)N3CCOCC3)cn2)cc1 (centres undefined)	-3%	40%	3%	nt	0%	32µM*
CN(C)c1ccc(CN(CC2CCCO2)C(=O)c2cc3ccccc3o2)cc1 (centres undefined)	10µM*	?	45µM*	nt	?	6.3µM*
O=C(CCl)N(Cc1cc(=O)[nH]c2ccccc12)c1ccccc1	-4%	6%	-29%	-25%	nt	40µM*
CCN(CC)CCCn1c(-c2ccccc2)nc2c(N(CCOC)CCOC)nc(C)nc21	nt	nt	nt	23%	nt	nt
C(=C\c1nc(N2CCCCCC2)c2ccccc2n1)/c1ccccc1	44%	107%	51%	28µM*	24%	-1%
COc1ccc(C2CC(c3ccccc3O)=NN2c2ccccc2)cc1 (centres undefined)	nt	183%	133%	nt	nt	nt
Cc1[nH]n(-c2ccccc2)c(=O)c1C(C[N+](=O)[O-])c1ccc(Br)cc1 (centres undefined)	?	-10%	?	-24%	nt	40µM*
O=C(c1cccc(F)c1)N1CCC[C@@]2(CCN(c3ccncc3)C2)C1	nt	nt	nt	-7%	nt	1%[12.7 µM]
Nc1nnc(-c2ccc(Cl)c([N+](=O)[O-])c2)s1	-20%	2%	-21%	-19%	0%	45µM*
Cc1ccc(-c2nnc(Nc3ccccc3)c3ccccc23)cc1S(=O)(=O)NCc1nc2ccccc2[nH]1	-12%	43%	-13%	nt	nt	50%[59 µM]
O=C(CSc1nnc(NC(=O)C2CC(=O)N(c3ccc(F)cc3)C2)s1)NCC1CCCO1 (centres undefined)	-6%	26%	-16%	-2%	nt	45µM*
Cc1ccc(C(=O)NC(=S)Nc2ccc3[nH]c(=O)[nH]c3c2)cc1	7%	12%	?	-15%	0%	50µM*
CCOC(=O)c1c(CSc2ccsc2)n(C)c2cc(Br)c(O)c(CN(C)C)c12	?	-24%	?	-21%	0%	32µM*
COc1ccc(CCN(C)C(=O)CN2C(=O)c3ccccc3S2(=O)=O)cc1OC	-2%	?	79µM*	-1%	-1%	?
CCCn1cc(S(=O)(=O)c2cccc(Cl)c2)c(=O)c2cc(F)c(N3CCOCC3)cc21	-1%	47%	6%	nt	nt	0%[59 µM]
